Measurements as given in PubChem BioAssay AID449762 (Southern Research Specialized Biocontainment Screening …, 2010).
Screen size: about 330,000 compounds; about 1,900 (0.58%) were called active. About 4% were inconclusive and are not listed. Not all results are given here. Entries with a potency or affinity are not part of this list. Unmarked numbers belong to inactive results. Cut-off read from the data, not from the text of the source: inconclusive = inhibition above about 70% without an active follow-up result; inactive = below that.

assay: M. tuberculosis growth inhibition, HTS (AID 449762);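 note: bacterial growth assessed after seven days of incubation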; conditions: M. tuberculosis H37Rv growth inhibition, 7H9 media; at 25 µM; active compounds read high

| Compound | inhibition [%] |
| --- | --- |
| COc1ccc(NC(=O)CCN2CCN(S(=O)(=O)c3cc(Cl)ccc3Cl)CC2)cc1 | -9.19 |
| Fc1ccccc1Oc1nc(-c2ccncc2)nc2ccccc12 | 4.31 |
| O=C(N/N=C/c1c(O)n(Cc2ccccc2)c(=O)[nH]c1=O)c1ccccc1O | 14.7 |
| O=C(Nc1nc2ccccc2[nH]1)C1CC1 | -4.47 |
| CC(=O)Nc1nc2ccccc2[nH]1 | -2.83 |
| O=C1CCCCC(=O)N(c2ccccc2)c2ccccc21 | 4.12 |
| O=C1CC(=O)N(c2ccccc2)c2ccccc21 | 8.88 |
| COC(=O)c1ccsc1NC(=O)CCS(=O)(=O)c1ccc(Cl)cc1 | -2.4 |
| CCCCNC(=O)CSc1nc2c(sc(=S)n2-c2cc(Cl)ccc2OC)c(=O)[nH]1 | 2.82 |
| CCOc1ccc(OCCC(=O)OCC(=O)Nc2ccc(N3CCOCC3)cc2)cc1 | 8.74 |
| C=CCNCc1ccccc1[N+](=O)[O-] | 15 |
| Cc1c(C#N)c2ncnc(-c3ccccc3)c2n1-c1ccccc1 | -23.1 |
| COc1cccc2c1-c1c(O)cccc1C2=O | 6.4 |
| COC(=O)c1cc(C#N)c(=O)[nH]c1C | 4.68 |
| O=C(CSc1ccc(F)cc1)N1CCC(c2nc3ccccc3s2)CC1 | 3.87 |
| O=C(CSc1c(Cl)cccc1Cl)N1CCC(c2nc3ccccc3s2)CC1 | 6.33 |
| CN1CCC(OC(=O)COc2ccccc2)CC1 | -3.85 |
| Cc1ccc2c(c1)N(C(=O)CCC(=O)N1CCOCC1)CCO2 | -0.82 |
| O=S(=O)(Nc1ccccn1)c1cccs1 | -1.52 |
| O=S(=O)(c1cccs1)n1cccn1 | 0.03 |
| Cc1nc2ccc(NC(=O)c3ccc(S(=O)(=O)N(C)C)cc3)cc2s1 | 3.86 |

| Compound | inhibition [%] |
| --- | --- |
| COc1ccccc1N(C)S(=O)(=O)c1ccc(C(=O)Nc2ccncc2)cc1 | 6.47 |
| COc1ccc(N2CCN(S(=O)(=O)CCNC(=O)/C=C/c3ccccc3)CC2)cc1 | 7.56 |
| O=C(COC(=O)C1CC2CCCC(C1)C2=O)NC(=O)c1ccccc1 (configuration not stated) | -2.77 |
| O=C(COC(=O)C1CC2CCCC(C1)C2=O)NNC(=O)c1ccccc1Br (configuration not stated) | -3.73 |
| Cc1nn(CC(O)c2ccccc2)c(C)c1Br (configuration not stated) | -6.52 |
| CCn1c(NC(C)=O)nc2ccccc21 | 31.6 |
| CCC(=O)Nc1nc2ccccc2n1CCN(C)C | -8.02 |
| CCCn1c(NC(=O)c2ccccc2)nc2ccccc21 | -7.04 |
| O=C(Nc1nc2ccccc2n1Cc1ccc(Cl)cc1)c1ccco1 | 50.9 |
| O=C(CSCc1ccc(Cl)cc1)Nc1ccc(S(=O)(=O)N2CCCCCC2)cc1 | 1.03 |
| CC1CCCC(NC(=O)CSc2nncs2)C1C (configuration not stated) | -10.3 |
| CCC(=O)c1ccc(OCC(=O)Nc2nc(-c3cccnc3)cs2)cc1 | 24.3 |
| COC1=CC2[C@@H]3Cc4ccc(OC)c(O)c4[C@]2(CCN3C)CC1=O (some centres not stated) | 6.39 |
| CC(C)=CCC/C(C)=C/CNC(=O)CC1C[C@H](C(=O)N2CCCCC2)[C@@]2(C)c3[nH]c4ccccc4c3CCN2C1=O (some centres not stated) | -1.03 |
| Cc1cccc(NC(=O)C2Cc3ccccc3O/C2=N\O)c1 (configuration not stated) | 0.7 |
| CC(C)C(=O)N[C@H]1CCC2C3CC=C4C[C@@H](O)CC[C@]4(C)C3CC[C@@]21C (some centres not stated) | 4.73 |
| CN(C)CCN[C@H]1CCC2C3CC=C4C[C@@H](O)CC[C@]4(C)C3CC[C@@]21C (some centres not stated) | 1.3 |
| CCCCn1c(N)c(N(CC(C)C)C(=O)CCCc2nc3ccccc3c(=O)[nH]2)c(=O)[nH]c1=O | 0.43 |
| Cc1cc(NC(=O)CCC(=O)N(CC(=O)NC2CCCC2)c2ccc3c(c2)OCCO3)no1 | -6.7 |
| COc1ccc(-n2nc3c(c2NC(=O)CCCl)CSC3)cc1 | 5.23 |
| CCC(=O)Nc1c2c(nn1-c1ccc(OC)cc1)CSC2 | 1.36 |

| Compound | inhibition [%] |
| --- | --- |
| CC(=O)N(c1ccc(Cl)cc1)c1cn(C(C)=O)c2ccccc12 | 8.81 |
| CC(=O)n1cc(CO)c2ccccc21 | -8.42 |
| COc1ccccc1N1CCN(C(=O)CCCn2nc(C)c([N+](=O)[O-])c2C)CC1 | 2.97 |
| CCOc1ccc(C(=O)Nn2cnnc2)cc1 | 7.03 |
| O=C(N/N=C/c1sc(=O)[nH]c1-[n+]1ccccc1)c1ccccc1[O-] | -8.63 |
| CCOc1ccc(N2CC(=O)N(c3ccc(OCC)cc3)CC2=O)cc1 | -4.6 |
| CCOc1ccc(N2C(=O)CNC2=S)cc1 | 0.76 |
| O=C(COc1ccc(Br)cc1)c1ccc2c(c1)CCCC2 | 2.77 |
| COc1cc(CN2CCC(n3nccc3NC(=O)c3ccccc3OC)CC2)ccc1F | 7.24 |
| COc1cc(NC(=O)CN2CCN(c3ccccc3O)CC2)c(C)cc1[N+](=O)[O-] | -10.9 |
| Cc1ccc(COc2ccsc2-c2n[nH]c(=S)n2C)cc1 | -10.5 |
| CN(C)C(=O)CSc1nc2ccc(C(=O)c3ccccc3)cc2[nH]1 | 1.68 |
| O=C(c1cccc([N+](=O)[O-])c1)N1CCOCC1 | 5.5 |
| O=C(c1cccc(Cl)c1)N1CCN(c2ccc(N3CCOCC3)nn2)CC1 | 0.55 |
| COc1ccc(N2CCN(C(=O)C3CC(=O)N(c4ccc(C)cc4)C3)CC2)cc1 (configuration not stated) | 5.21 |
| COc1cccc(CC2(CO)CCCN(Cc3ccccc3-c3ccco3)C2)c1 (configuration not stated) | 5.57 |
| COc1cccc(C(=O)Nc2cccc(NC(=O)c3cccs3)c2)c1 | 0.1 |
| S=c1[nH]nc(-c2ccncc2)n1/N=C/c1cn(-c2ccccc2)nc1-c1ccccc1 | 1.85 |
| O=C(CC1C(=O)NCCN1Cc1ccoc1)NCCc1ccc(Cl)cc1 (configuration not stated) | -3.28 |
| COC(=O)C1CSC(c2ccc(Cl)cc2)N1C(=O)c1ccccc1 (configuration not stated) | 3.7 |
